An excerpt weighted towards active compounds, which were near 3.8% of everything screened.
Nrf2 block: Nrf2 pathway inhibition; A549 ARE-Fluc reporter, luciferase luminescence, 18-24 h; Potency, µM (top dose mostly 46 µM), most hits filed as inhibitors; actives 2.1% (n = 360,000); AID 504444; also: nearly all actives have a fitted effect of over 60% in size
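In this cell-based qHTS, ARE-driven firefly luciferase in A549 cells reports Nrf2 activity; the luminescent signal after BugLite lysis is the measured value, with a prior CellTiter-Fluor read for cell health.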
HepG2 tox-1: counter-screen for TGF-b inhibitors: cytotoxicity in HepG2 cells; HepG2 CAGA-GFP viability, ATP luminescence, 18 h; Potency, µM (doses to about 46.1 µM), usual class: cytotoxic; actives 0.76% (n = 410,000); AID 588856
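HepG2 CAGA-GFP cells (1000/well, DMEM with 1% FBS) received compound, then TGF-beta at 500 pg/mL final, and were incubated 18 hours at 37 degrees C. Viability was read by CellTiter-Glo luminescence. Media-only wells were set as complete cell-killing and DMSO as no toxicity.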
S2 tox: cell viability loss in ATXN counter-screen; S2 cells (HEK-293 line with an ATXN2-luciferase reporter) viability, CellTiter-Fluor protease fluorescence, 24 h; Potency, µM (top dose mostly 56.7 µM), usual class: cytotoxic; actives 0.49% (n = 400,000); AID 651635; also: nearly all actives have a fitted effect of over 40% in size
A549 tox: A549 cytotoxicity, counter-screen for Nrf2 inhibitors; A549 ARE-Fluc cells, CellTiter-Fluor viability, 18-24 h; Potency, µM (top dose mostly 46 µM), actives largely listed as inhibitors; actives 0.16% (n = 390,000); AID 504648
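A549 ARE-Fluc cells in 5% FBS OPTI-MEM, 5000 cells/well, rested 2 h then exposed to compounds in concentration-response for 18-24 h at 37 °C. Viability by CellTiter-Fluor fluorescence (Ex 405/Em 525) after 30 min; luciferase luminescence (BugLite, 15 min, RT) read afterwards.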
ATXN2 expr inh: reduces ATXN2 reporter expression in HEK-293 cells | HEK-293 ATXN2-luciferase reporter, luminescence, 24 h | Potency, µM (titrated, usually from 57 µM), most hits filed as inhibitors | actives 0.72% (n = 360,000); also: nearly all actives have a fitted effect of over 55% in size
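ATXN2-luciferase reporter cells (luciferase flanked by upstream and downstream ATXN2 gene portions) were treated 24 h at 37 °C with compounds at up to 57 uM. SteadyGlo luminescence gave expression; GF-AFC fluorescence gave viability.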
TGFb inhibitor: blocks TGF-b signaling; Potency, µM (series often up to 46.1 µM), usual class: inhibitors; AID 588855; actives 1.2% (n = 410,000); HepG2 CAGA-GFP TGF-b/SMAD3 reporter, GFP fluorescence, 18 h; TGF-beta stimulated, 500 pg/mL final; also: nearly all actives have a fitted effect of over 65% in size
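Cell-based qHTS in HEPG2 carrying a CAGA-GFP Smad reporter; compounds added before 500 pg/mL final TGF-beta, 18 h incubation at 37 degrees C, GFP fluorescence quantified per cell by imaging cytometry.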
TGFb confirm: TGF-b pathway inhibition, cherry-pick retest | Potency, µM (series often up to 46.1 µM), usual class: inhibitors | HepG2 CAGA-GFP TGF-b reporter, GFP fluorescence, 18 h; cells stimulated with TGF-beta, 500 pg/mL | AID 720534 | shares compounds with TGFb inhibitor | actives 63% (n = 1,600); also: nearly all actives have a fitted effect of over 65% in size
HepG2 tox-2: HepG2 cytotoxicity, TGF-b inhibitor counterscreen. actives 27% (n = 1,600). HepG2 CAGA-GFP viability, ATP luminescence, 18 h; cells stimulated with TGF-beta, 500 pg/mL. Potency, µM (doses to about 46.1 µM), actives largely listed as inhibitors. shares compounds with TGFb inhibitor; also: nearly all actives have a fitted effect of over 70% in size
CCL64 TGFb inh: orthogonal confirmation of TGF-b inhibitors in CCL64 cells. actives 41% (n = 1,600). shares compounds with TGFb inhibitor. CCL64 CAGA-GFP reporter, TGF-b stimulated, GFP fluorescence, 18 h. AID 720536. Potency, µM (titrated, usually from 46.1 µM), most hits filed as inhibitors; also: nearly all actives have a fitted effect of over 65% in size
TGFb COP inh: TGF-b inhibition validated with COP promoter. shares compounds with TGFb inhibitor. HepG2 COP-GFP TGF-b reporter, GFP fluorescence, 18 h; cells stimulated by added recombinant TGF-beta. Potency, µM (series often up to 46.1 µM), usual class: inhibitors. actives 3% (n = 1,600). AID 720537; also: nearly all actives have a fitted effect of over 70% in size
Large screens that a line does not name were inactive (follow-up assays come after a bar, where shown). Calls follow the shape of the dose curve; as a rule, active = well fitted curve in the direction sought with a large enough effect; inconclusive = small, poorly fitted or top-dose-only effect, or another doubt; inactive = no such curve, though single readings can be large; an effect the other way counts as inactive or inconclusive.

COCCn1c(SCc2nc3scc(-c4ccc(Cl)cc4)c3c(=O)[nH]2)nnc1-c1cccc(C)c1	Nrf2 block inconclusive, S2 tox inconclusive, TGFb inhibitor 10µM | TGFb confirm 13µM | HepG2 tox-2 inconclusive | CCL64 TGFb inh inconclusive | TGFb COP inh inactive
CCCCCCC[C@@H](C/C=C/CCC(=O)O)OC	S2 tox inconclusive
NS(=O)(=O)c1ccc(NC(=S)Nc2ccn(Cc3cccc4ccccc34)n2)cc1	Nrf2 block inconclusive, TGFb inhibitor 12.6µM | TGFb confirm 5.8µM | HepG2 tox-2 inactive | CCL64 TGFb inh inconclusive | TGFb COP inh inactive
O=C(c1ccccc1)N1CCN(C(=O)c2ccc([N+](=O)[O-])cc2)CC1	Nrf2 block inconclusive
CCCCOCCCNC(=O)C[C@@H]1C[C@@]2(C(=O)OCC)CCCC=C2N(Cc2ccc3c(c2)OCO3)C1=O	none (no result: Nrf2 block, HepG2 tox-1, A549 tox, TGFb inhibitor)
Cc1ccc(OCC(=O)NNC(=O)c2ccccc2OCc2c(C)noc2C)cc1	none
Cc1cnc(C)c(Nc2nc(C(N)Cc3ccc(F)cc3)cs2)n1 (centres undefined)	S2 tox inconclusive, ATXN2 expr inh inconclusive, TGFb inhibitor inconclusive (no result: Nrf2 block, A549 tox)
CCc1ccc(-c2cc(C)no2)cc1S(=O)(=O)N1CCCN(Cc2ccc(F)cc2)C1	Nrf2 block inconclusive, TGFb inhibitor 10µM | TGFb confirm inconclusive | HepG2 tox-2 inconclusive | CCL64 TGFb inh inconclusive | TGFb COP inh inactive
c1ccc(Nc2nc(-c3ccccc3)nc3ccccc23)cc1	none | TGFb confirm inconclusive | HepG2 tox-2 inconclusive | CCL64 TGFb inh inconclusive | TGFb COP inh inactive
O=C(O)c1cc(-c2ccc(-c3c(-c4ccc5c(c4)OCO5)noc3-c3ccsc3)cc2)nc2ccccc12	Nrf2 block inconclusive, TGFb inhibitor inconclusive | TGFb confirm 16.4µM | HepG2 tox-2 inconclusive | CCL64 TGFb inh 18.4µM | TGFb COP inh inactive
COc1ccc(Cl)cc1Cn1c(C)c(C(=O)NCc2ccc(F)cc2)sc1=O	TGFb inhibitor 14µM (no result: Nrf2 block, A549 tox) | TGFb confirm inconclusive | HepG2 tox-2 inactive | CCL64 TGFb inh inconclusive | TGFb COP inh inactive
Oc1ccc(Cl)cc1C1C=C(c2ccc3c(c2)OCO3)NC(c2ccc(Cl)cc2)N1 (centres undefined)	Nrf2 block inconclusive, TGFb inhibitor inconclusive (no result: S2 tox, ATXN2 expr inh)
COc1ccc(C(=O)On2c(-c3ccc(Br)cc3)nc3ccccc3c2=O)cc1	Nrf2 block inconclusive, S2 tox inconclusive, ATXN2 expr inh inconclusive, TGFb inhibitor 13µM | TGFb confirm 12µM | HepG2 tox-2 21µM | CCL64 TGFb inh 21µM | TGFb COP inh inactive
CCCCn1c(N)c(N(CC(C)C)C(=O)C2CCCN(C(=O)c3ccc(Cl)cc3)C2)c(=O)[nH]c1=O (centres undefined)	none
COCCNc1nc(NCc2cccs2)nc2ccsc12	TGFb inhibitor 12.6µM (no result: Nrf2 block, A549 tox) | TGFb confirm 6.51µM | HepG2 tox-2 inconclusive | CCL64 TGFb inh inconclusive | TGFb COP inh inactive
O=C(Nc1ccc(F)cc1F)N1CCCN(c2ccc([N+](=O)[O-])cn2)CC1	Nrf2 block inconclusive
Cc1ccc(CNC(=O)C(=O)NCC(c2ccc3c(c2)OCO3)N2CCOCC2)cc1 (centres undefined)	none (no result: Nrf2 block, S2 tox, ATXN2 expr inh)
CCOC(=O)c1c(S(=O)(=O)N2CCCC(C(=O)Nc3cccc(C#N)c3)C2)c(C)n(C)c1C (centres undefined)	none (no result: Nrf2 block)
O=C1CCCN1CCCNc1nc(NCc2cccs2)nc2ccsc12	S2 tox inconclusive, TGFb inhibitor 10µM (no result: Nrf2 block, A549 tox) | TGFb confirm 6.51µM | HepG2 tox-2 inconclusive | CCL64 TGFb inh inconclusive | TGFb COP inh inactive
CCCC(=O)NC(c1ccc(Cl)cc1)c1ccc2cccnc2c1O (centres undefined)	Nrf2 block inconclusive, S2 tox inconclusive, ATXN2 expr inh 7.1µM, TGFb inhibitor inconclusive | TGFb confirm inconclusive | HepG2 tox-2 inconclusive | CCL64 TGFb inh 5.2µM | TGFb COP inh inactive
O=C(COc1ccc(Cl)cc1)Nc1ccccc1C(=O)NCc1cccnc1	none
Cc1cc(CCCOc2c(C)cc(-c3noc(C(F)(F)F)n3)cc2C)on1	none (no result: Nrf2 block, HepG2 tox-1, A549 tox, TGFb inhibitor)
CCOC(=O)c1c(C)oc2c1c(C=NCc1ccccn1)c(O)c1ccccc12	Nrf2 block inconclusive, S2 tox inconclusive, A549 tox inconclusive, ATXN2 expr inh inconclusive, TGFb inhibitor inconclusive | TGFb confirm inconclusive | HepG2 tox-2 inconclusive | CCL64 TGFb inh 18µM | TGFb COP inh inactive
CCCSc1ncc(Cl)c(C(=O)Nc2c(C(=O)c3ccc(F)cc3)oc3ccccc23)n1	none (no result: S2 tox, ATXN2 expr inh, TGFb inhibitor)
CC(=O)Oc1ccc(N(C(C)=O)S(=O)(=O)c2cccs2)c2ccccc12	S2 tox inconclusive, ATXN2 expr inh 25µM, TGFb inhibitor 10µM | TGFb confirm inconclusive | HepG2 tox-2 inactive | CCL64 TGFb inh inconclusive | TGFb COP inh inactive
Cc1ccc(C(=O)NCC(=O)N(C)CC(=O)Nc2c(Cl)cccc2Cl)s1	none
Cc1cc(NC(=O)c2cc(-c3ccco3)on2)nn1Cc1ccc(Cl)cc1	none
Cc1ccc(NC(=O)CN2CCC(Cc3ccccc3)CC2)cc1S(=O)(=O)N(C)C	TGFb inhibitor 15.8µM | TGFb confirm 13µM | HepG2 tox-2 inconclusive | CCL64 TGFb inh inconclusive | TGFb COP inh inactive
CC(NC(=O)c1ccc(CSc2nc3ccncc3n2Cc2ccc(F)cc2)cc1)c1ccccc1 (centres undefined)	S2 tox inconclusive, TGFb inhibitor inconclusive
CCCSc1cc(NCCOC(C)=O)c([N+](=O)[O-])c2nonc12	S2 tox inconclusive
CCOc1cc2c(cc1O)C(=NOC)CC1C2CCC2(C)C(O)CCC12 (centres undefined)	TGFb inhibitor 18µM | TGFb confirm 7.3µM | HepG2 tox-2 inactive | CCL64 TGFb inh 7.3µM | TGFb COP inh inactive

Screens deposited in PubChem by National Center for Advancing Translational Sciences (NCATS).
